Results published in the supplement of paper PMC12494721.
Counter-ions that a name gives are not always drawn.

Experiments:
Conditions in all cases: incubation time: 27 h, anaerobic, 37 °C;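 for the amine columns active = adjusted P below 0.05 in both replicates with a change the same way and a mean fold change under 0.8 or over 1.25; inactive = the rest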
[1] = tested on: Clostridium sporogenes DSM 1664; test: growth (OD595) fold change vs plate DMSO controls (fold change (ratio)); higher = more growth
Procedure, shortened: (§1)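 Shaken 96-well cultures in mGAM, grown anaerobically for 27 h at 37 °C, were read at 595 nm. OD came from blank-subtracted readings, corrected for background with 20 µM compound solutions in water and scaled by a calibration factor of 5. Growth is the fold change versus the plate's median DMSO control. Values average 2 biological replicates, and any fold change above 1.5 is NA.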

[2] = tested on: Escherichia coli IAI1; test: as above
Procedure, shortened: as §1

[3] = tested on: Klebsiella aerogenes DSM 30053; test: as above
Procedure, shortened: as §1

[4] = tested on: Ruminococcus gnavus DSM 108212; test: as above
Procedure, shortened: as §1

[5] = tested on: Klebsiella aerogenes DSM 30053; test: fold change of Histamine concentration vs plate DMSO controls (fold change (ratio)); higher = more amine produced, active = hit call of the paper (significant change in both replicates, either direction)
Procedure, shortened: (§2)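 Amine values are fold changes relative to DMSO-only wells on the same plate. They derive from 27 h, 37 °C anaerobic mGAM cultures of four gut bacterial strains in 80 µL wells, dosed at 20 µM final, or 50 µM final for sweeteners. Extraction of the whole culture, LC–triple-quadrupole MS in dynamic MRM mode, external calibration curves and within-batch drift correction were used, with 2 biological replicates averaged.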

[6] = tested on: Clostridium sporogenes DSM 1664; test: fold change of Tryptamine concentration vs plate DMSO controls (fold change (ratio)); higher = more amine produced, active = hit call of the paper (significant change in both replicates, either direction)
Procedure, shortened: as §2

[7] = tested on: Ruminococcus gnavus DSM 108212; test: as above
Procedure, shortened: as §2

[8] = tested on: Escherichia coli IAI1; test: fold change of Putrescine concentration vs plate DMSO controls (fold change (ratio)); higher = more amine produced, active = hit call of the paper (significant change in both replicates, either direction)
Procedure, shortened: as §2

[9] = tested on: Klebsiella aerogenes DSM 30053; test: as above
Procedure, shortened: as §2

[10] = tested on: Escherichia coli IAI1; test: fold change of Cadaverine concentration vs plate DMSO controls (fold change (ratio)); higher = more amine produced, active = hit call of the paper (significant change in both replicates, either direction)
Procedure, shortened: as §2

[11] = tested on: Klebsiella aerogenes DSM 30053; test: as above
Procedure, shortened: as §2

[12] = tested on: Ruminococcus gnavus DSM 108212; test: fold change of 2-Phenylethylamine concentration vs plate DMSO controls (fold change (ratio)); higher = more amine produced, active = hit call of the paper (significant change in both replicates, either direction)
Procedure, shortened: as §2

| Structure (SMILES) | growth [1] | growth [2] | growth [3] | growth [4] | fold change of Histamine concentration [5] | fold change of Tryptamine concentration [6] | fold change of Tryptamine concentration [7] | fold change of Putrescine concentration [8] | fold change of Putrescine concentration [9] | fold change of Cadaverine concentration [10] | fold change of Cadaverine concentration [11] | fold change of 2-Phenylethylamine concentration [12] |
| --- | --- | --- | --- | --- | --- | --- | --- | --- | --- | --- | --- | --- |
| O=C(Nc1cccc2c(=O)cc(-c3nnn[nH]3)oc12)c1ccc(OCCCCc2ccccc2)cc1 [Pranlukast] (20 µM) | 1.1 | 1.07 | 0.999 | 0.934 | 0.986 (inactive) | 0.686 (active) | 0.804 (inactive) | 1.02 (inactive) | 1.01 (inactive) | 1.03 (inactive) | 1.02 (inactive) | 0.865 (inactive) |
| CCN(CC)CCCC(C)Nc1ccnc2cc(Cl)ccc12 (stereo not given) [Chloroquine diphosphate] (20 µM) | 1.07 | 0.965 | 0.996 | 0.941 | 1.04 (inactive) | 1.1 (inactive) | 1.03 (inactive) | 0.939 (inactive) | 1.02 (inactive) | 0.962 (inactive) | 0.985 (inactive) | 1.02 (inactive) |
| CC(C)=C/C(C)=N/Nc1nncc2ccccc12 [Budralazine] (20 µM) | 1.12 | 1.05 | 0.989 | 0.98 | 1.03 (inactive) | 0.98 (inactive) | 0.994 (inactive) | 0.992 (inactive) | 1.02 (inactive) | 0.963 (inactive) | 1 (inactive) | 0.969 (inactive) |
| C(=C\c1ccccc1)/CN1CCN(C(c2ccccc2)c2ccccc2)CC1 [Cinnarizine] (20 µM) | 1.09 | 0.964 | 0.991 | 0.67 | 0.941 (inactive) | 0.969 (inactive) | 0.824 (inactive) | 0.993 (inactive) | 0.998 (inactive) | 0.991 (inactive) | 1 (inactive) | 0.878 (inactive) |
| CC(=O)c1ccc2c(c1)N(CCCN(C)C)c1ccccc1S2 [Acetopromazine maleate salt] (20 µM) | 0.96 | 1 | 0.976 | 0.878 | 1.03 (inactive) | 1.01 (inactive) | 1.01 (inactive) | 1 (inactive) | 1.01 (inactive) | 1.03 (inactive) | 0.983 (inactive) | 1.03 (inactive) |
| CC1(C)[C@H](C(=O)O)N2C(=O)C[C@H]2S1(=O)=O [Sulbactam] (20 µM) | 0.592 | 1.19 | 0.976 | 1.21 | 1.05 (inactive) | 1.07 (inactive) | 1.07 (inactive) | 1.14 (inactive) | 0.983 (inactive) | 0.985 (inactive) | 1.01 (inactive) | 1.08 (inactive) |
| Oc1ccc(C2CNCCc3c2cc(O)c(O)c3Cl)cc1 (stereo not given) [Fenoldopam] (20 µM) | 1.08 | 0.952 | 0.998 | 0.973 | 1.02 (inactive) | 0.95 (inactive) | 1.03 (inactive) | 1.01 (inactive) | 0.988 (inactive) | 1.04 (inactive) | 0.987 (inactive) | 1.03 (inactive) |
| CCC[C@@H]1C[C@@H](C(=O)N[C@@H]([C@H]2O[C@H](SC)[C@H](O)[C@@H](O)[C@H]2O)[C@H](C)Cl)N(C)C1 [Clindamycin hydrochloride] (20 µM) | 0.899 | 0.682 | 0.934 | 0.134 | 1.54 (inactive) | 0.0905 (active) | 0.136 (active) | 0.4 (inactive) | 0.537 (inactive) | 0.844 (inactive) | 0.932 (inactive) | 0.125 (active) |
| OC[C@H]1O[C@H](O[C@H]2O[C@H](CO)[C@@H](O)[C@H](O)[C@H]2O)[C@H](O)[C@@H](O)[C@@H]1O [Trehalose] (50 µM) | 0.902 | 1.07 | 1.03 | 1.06 | 0.94 (inactive) | 1.16 (inactive) | 1.09 (inactive) | 1 (inactive) | 0.901 (inactive) | 0.831 (inactive) | 1.06 (inactive) | 1.15 (inactive) |
| NC1CCN(c2nc3c(cc2F)c(=O)c(C(=O)O)cn3-c2ccc(F)cc2F)C1 (stereo not given) [Tosufloxacin hydrochloride] (20 µM) | 0.0344 | 0.0566 | 0.173 | 1.45 | 0.0712 (active) | 0.0441 (active) | 0.532 (active) | 0.811 (inactive) | 0.642 (active) | 0.192 (active) | 0.978 (inactive) | 0.615 (active) |
| C[N+](C)(C)C[C@H](O)CC(=O)[O-] [Levocarnitine] (20 µM) | 0.997 | 1 | 0.994 | 0.966 | 1.04 (inactive) | 0.955 (inactive) | 1.07 (inactive) | 1.02 (inactive) | 1.03 (inactive) | 0.929 (inactive) | 1.09 (inactive) | 1.22 (inactive) |
| Nc1ncnc2c1ncn2[C@@H]1O[C@H](CO)[C@@H](O)[C@@H]1O [Vidarabine] (20 µM) | 1.1 | 1.07 | 0.99 | 0.857 | 1.05 (inactive) | 0.947 (inactive) | 0.935 (inactive) | 1.11 (inactive) | 1.02 (inactive) | 0.957 (inactive) | 0.989 (inactive) | 0.976 (inactive) |
| C#C[C@]1(O)CC[C@H]2[C@@H]3CCc4cc(O)ccc4[C@H]3CC[C@@]21C [Ethinylestradiol] (20 µM) | 1.22 | 1.04 | 1.07 | 1.05 | 1.01 (inactive) | 1.01 (inactive) | 0.972 (inactive) | 1.05 (inactive) | 0.998 (inactive) | 1.01 (inactive) | 1.01 (inactive) | 0.936 (inactive) |
| O=[N+]([O-])c1ccc2c(c1)Cc1ccccc1-2 [2-Nitrofluorene] (20 µM) | 0.873 | 0.978 | 0.973 | 0.994 | 0.997 (inactive) | 1 (inactive) | 1.04 (inactive) | 0.97 (inactive) | 1 (inactive) | 1.04 (inactive) | 0.995 (inactive) | 1.02 (inactive) |
| NC(N)=Nc1nc(CSCC/C(N)=N/S(N)(=O)=O)cs1 [Famotidine] (20 µM) | 0.878 | 0.928 | 0.855 | 0.824 | 1.04 (inactive) | 1.02 (inactive) | 1.03 (inactive) | 1.03 (inactive) | 0.999 (inactive) | 0.975 (inactive) | 0.99 (inactive) | 1.07 (inactive) |
| CNCCc1ccccn1 [Betahistine mesylate] (20 µM) | 1.26 | 1 | 1.02 | 1.25 | 0.991 (inactive) | 0.994 (inactive) | 1.02 (inactive) | 1.03 (inactive) | 0.995 (inactive) | 0.967 (inactive) | 0.993 (inactive) | 1.01 (inactive) |
| COc1ccc(CNc2nc(N3CCC[C@H]3CO)ncc2C(=O)NCc2ncccn2)cc1Cl [Avanafil] (20 µM) | 0.96 | 0.981 | 0.99 | 0.992 | 1.01 (inactive) | 0.958 (inactive) | 1.01 (inactive) | 1.04 (inactive) | 1 (inactive) | 1.02 (inactive) | 0.991 (inactive) | 1.01 (inactive) |
| O=C(CCCN1CCC(O)(c2ccc(Br)cc2)CC1)c1ccc(F)cc1 [Bromperidol] (20 µM) | 0.952 | 0.965 | 0.953 | 0.813 | 1.02 (inactive) | 1.02 (inactive) | 0.916 (inactive) | 0.99 (inactive) | 1 (inactive) | 0.913 (inactive) | 0.998 (inactive) | 0.949 (inactive) |
| O=C(O)COCCN1CCN(C(c2ccccc2)c2ccc(Cl)cc2)CC1 (stereo not given) [Cetirizine dihydrochloride] (20 µM) | 1.02 | 1.07 | 1.04 | 0.959 | 0.94 (inactive) | 1.03 (inactive) | 1.01 (inactive) | 1.06 (inactive) | 0.997 (inactive) | 0.957 (inactive) | 1 (inactive) | 1.03 (inactive) |
| CC1(C)S[C@@H]2[C@H](NC(=O)[C@H](N)c3ccccc3)C(=O)N2[C@H]1C(=O)OC1OC(=O)c2ccccc21 (stereo not given in full) [Talampicillin hydrochloride] (20 µM) | 0 | 0.00609 | 0.378 | 0.146 | 0.797 (active) | 0.0102 (active) | 0.0823 (active) | 0.252 (active) | 0.971 (inactive) | 0.867 (inactive) | 1.13 (inactive) | 0.0586 (active) |
| C[C@H](CCC(=O)O)[C@H]1CC[C@H]2[C@@H]3CC[C@@H]4C[C@H](O)CC[C@]4(C)[C@H]3CC[C@]12C [Lithocholic acid] (20 µM) | 1.13 | 1.01 | 1.19 | 0.903 | 0.9 (inactive) | 1.03 (inactive) | 1.05 (inactive) | 1.06 (inactive) | 0.999 (inactive) | 0.975 (inactive) | 1.03 (inactive) | 1.09 (inactive) |
| CO/N=C(\C(=O)N[C@@H]1C(=O)N2C(C(=O)O)=C(COC(N)=O)CS[C@H]12)c1ccco1 [Cefuroxime sodium salt] (20 µM) | 0 | 0.0568 | 0.796 | 0.229 | 1.1 (inactive) | 0.031 (active) | 0.0602 (active) | 0.84 (inactive) | 1.03 (inactive) | 1.98 (active) | 1.07 (inactive) | 0.0618 (active) |
| NS(=O)(=O)c1cc(C(=O)O)cc(N2CCCC2)c1Oc1ccccc1 [Piretanide] (20 µM) | 1.09 | 0.987 | 0.997 | 0.955 | 1.01 (inactive) | 1.11 (inactive) | 1.1 (inactive) | 0.974 (inactive) | 1.04 (inactive) | 1.06 (inactive) | 1.08 (inactive) | 1.23 (inactive) |
| NC(=O)NS(=O)(=O)c1ccc(N)cc1 [Sulfacarbamide] (20 µM) | 0.977 | 1.02 | 0.993 | 0.94 | 1.04 (inactive) | 0.967 (inactive) | 1 (inactive) | 1.01 (inactive) | 1.02 (inactive) | 1 (inactive) | 1.01 (inactive) | 0.972 (inactive) |
| CS(=O)(=O)c1ccc(C2=C(c3ccccc3)C(=O)OC2)cc1 [Rofecoxib] (20 µM) | 1 | 0.962 | 0.973 | 1.1 | 0.981 (inactive) | 1.2 (inactive) | 1.08 (inactive) | 1.02 (inactive) | 0.99 (inactive) | 1.04 (inactive) | 1.01 (inactive) | 1.07 (inactive) |
